# Screening data (PubChem BioAssay)
# Sampled rows, rich in hits. Any-hit rate of the full collection: about 2.4%.
# Pol beta inh – qHTS Assay for Inhibitors of DNA Polymerase Beta; P06746; AID 485314, 2010; hit rate 1.3% among 340,000; Potency, µM (doses to about 114 µM), hits mostly inhibitors; Pol beta primer extension/strand displacement, fluorescence kinetic
#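 Enzyme-only controls used 10 nM Pol beta; buffer lacking enzyme served as negative control. Compound preincubated 15 min, then 50 nM substrate added; 0 and 10 min reads at room temperature.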
# POLH inh – qHTS for Inhibitors of Polymerase Eta. DNA polymerase eta (Homo sapiens), Q9Y253. recombinant Pol eta, fluorescent DNA replication assay. Potency, µM (titrated, usually from 114 µM), most hits filed as inhibitors. hit rate 1.2% among 390,000. AID 588591, 2011
# Target sequence (Q9Y253 whole entry, looked up): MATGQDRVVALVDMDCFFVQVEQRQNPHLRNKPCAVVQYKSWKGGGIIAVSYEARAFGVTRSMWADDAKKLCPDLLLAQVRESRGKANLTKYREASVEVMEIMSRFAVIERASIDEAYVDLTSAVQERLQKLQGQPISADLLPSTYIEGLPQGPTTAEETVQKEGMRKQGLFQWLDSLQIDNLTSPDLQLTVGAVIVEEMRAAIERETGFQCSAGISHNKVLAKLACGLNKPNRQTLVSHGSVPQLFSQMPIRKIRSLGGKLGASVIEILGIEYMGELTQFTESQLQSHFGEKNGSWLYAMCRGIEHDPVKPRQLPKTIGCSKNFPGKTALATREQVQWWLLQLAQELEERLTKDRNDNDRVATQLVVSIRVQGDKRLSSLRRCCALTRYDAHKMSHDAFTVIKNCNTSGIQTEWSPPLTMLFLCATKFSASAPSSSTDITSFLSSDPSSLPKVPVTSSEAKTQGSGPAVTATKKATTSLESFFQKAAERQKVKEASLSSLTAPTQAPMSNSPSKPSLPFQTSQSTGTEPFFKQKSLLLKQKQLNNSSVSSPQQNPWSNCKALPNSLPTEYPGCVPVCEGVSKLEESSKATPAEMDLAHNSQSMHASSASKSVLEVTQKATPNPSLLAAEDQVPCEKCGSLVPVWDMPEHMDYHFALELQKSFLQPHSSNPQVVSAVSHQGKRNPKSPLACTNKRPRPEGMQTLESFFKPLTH
#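 Pol eta (10 nM) was preincubated with compounds for 15 min at room temperature, after which fluorescent replication substrate (50 nM final) was added to start the reaction. Fluorescence was read kinetically at 0 and 10 min.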
# POLI inh – qHTS for Inhibitors of Polymerase Iota | DNA polymerase iota (Homo sapiens), Q9UNA4 | Potency, µM (top dose mostly 115 µM), actives largely listed as inhibitors | Pol iota fluorescent replication assay, 10 min | hit rate 1% among 390,000
#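 Pol iota at 10 nM preincubated 15 min with compounds at room temperature; reaction started with fluorescent substrate, 50 nM final. Fluorescence read kinetically at 0 and 10 min; buffer-only wells as negative control.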
# WRN helicase inh – qHTS for Inhibitors of WRN Helicase; hit rate 0.46% among 360,000; Bifunctional 3'-5' exonuclease/ATP-dependent helicase WRN (Homo sapiens), Q14191; WRN helicase unwinding, fluorescent forked duplex, kinetic; Potency, µM (titrated, usually from 114 µM), usual class: inhibitors; also: nearly all actives have a fitted effect of over 55% in size
#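 Enzyme (20 nM final) and test compound sit together 15 min at room temperature before substrate addition. Substrate is a single-forked duplex oligonucleotide (100 nM) labelled with fluorophore and quencher, with 2 mM ATP; helicase unwinding raises red fluorescence, read kinetically.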
# FEN1 inh – qHTS Assay for the Inhibitors of Human Flap endonuclease 1 (FEN1). hit rate 0.35% among 390,000. P39748. Potency, µM (highest dose often 114 µM), actives largely listed as inhibitors. Recombinant FEN1 flap cleavage, fluorescence, 15 min; also: nearly all actives have a fitted effect of over 65% in size
#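 In this screen, 50 nM flap DNA substrate was added to 10 nM FEN1 pretreated with compound for 15 min at room temperature; cleavage was followed with reads at 0 and 15 min, and Hill fitting gave concentration–response parameters.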
# Pol kappa inh – qHTS for Inhibitors of Polymerase Kappa | AID 588579, 2011 | DNA polymerase kappa (Homo sapiens), Q9UBT6 | purified Pol kappa, fluorescent DNA synthesis assay, 10 min | Potency, µM (titrated, usually from 107 µM), usual class: inhibitors | hit rate 0.53% among 400,000
#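 Kinetic fluorescence screen: compound preincubated 15 min RT with 10 nM enzyme; 50 nM substrate (final) initiates; reads at 0/10 min.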
# Hits are given with their value; n = inactive; u = inconclusive; x = no result shown; ! = repeats disagree; [ ] = another dose, or the depositor's remark. Calls follow the shape of the dose curve; as a rule, active = well fitted curve in the direction sought with a large enough effect; inconclusive = small, poorly fitted or top-dose-only effect, or another doubt; inactive = no such curve, though single readings can be large; an effect the other way counts as inactive or inconclusive.
SMILES,Pol beta inh,POLH inh,POLI inh,WRN helicase inh,FEN1 inh,Pol kappa inh
CC[N+]1(C)CCC(O)(c2ccc(OC)cc2)C(C(=O)c2ccc(OC)cc2)C1 (configuration not stated),x,u,u,10µM,n,n
O=C(c1cc2cc3ccc(Cl)cc3nc2o1)N1CCN(c2cccc(Cl)c2)CC1,n,n,n,x,n,n
COc1ccc(N=C2S/C(=C\c3ccc(OCC(=O)O)cc3)C(=O)N2CCc2c[nH]c3ccccc23)cc1,4µM,n,u,u,n,16µM
NC(=O)[C@H]1O[C@@H](O)[C@H](O)[C@@H](O)[C@@H]1O,x,x,x,x,x,n[19.4 µM]
COCCCN(C(=O)c1cc(Cl)nc2ccccc12)c1c(N)n(Cc2ccccc2)c(=O)[nH]c1=O,x,n,n,n,n,n
Cc1cc2nc(/C(C#N)=C\c3ccc(-c4ccccc4C(=O)O)o3)[nH]c2cc1C,u,25.1µM,u,n[11.6 µM],u,u
CCCC[C@H]1C2=C3[C@@H](CC(C(=O)OC)=C[C@@H](C(=O)OC)[C@H]3C(C)(C)C2=O)n2c(=O)n(C)c(=O)n21,x,x,n,x,n,n
COc1cc2nc(N3CCCCC3)nc(NC3CCN(C)CC3)c2cc1OC,x,x,n,x,u,n
COc1ccc(OC)c(NC(=O)CSc2nc3[nH]c(=O)[nH]c(=O)c3s2)c1,x,50.1µM,u,n,u,n
Cc1nn(CC(=O)NCc2cccc(Br)c2)c(=O)c2c1sc1ccccc12,6.31µM,n,n,x,n,n
CCCC[C@H](NC(C)=O)C(=O)N[C@H]1CC(=O)NCCCC[C@@H](C(N)=O)NC(=O)[C@H](Cc2c[nH]c3ccccc23)NC(=O)[C@H](CCCN=C(N)N)NC(=O)[C@@H](Cc2ccccc2)NC(=O)[C@H](Cc2cnc[nH]2)NC1=O,x,x,x,x,x,n
Cc1cccn2c(=O)c3cc(S(=O)(=O)c4ccc(F)cc4)c(=N)n(Cc4ccco4)c3nc12,u,n,11µM,n,n,u
C=CCn1c(Sc2ncc([N+](=O)[O-])s2)n[nH]c1=O,n,n,10µM,n,n,n
CC[C@H](NC(C)C)[C@H](O)c1ccc(O)c(O)c1,x,x,x,x,x,n[12 µM]
Nc1ncnc2c1nc(Sc1ccc(Cl)cc1)n2[C@H]1OC2COP(=O)(O)O[C@H]2[C@@H]1O (some centres not stated),x,x,n,x,n,n
OC[C@@H]1OC(O)[C@H](O)[C@H](O)[C@H]1O (some centres not stated),x,x,x,x,x,n
O=C(O)COc1ccc2ccccc2c1,x,x,x,x,x,n
CCC(CO)[n+]1c(C)cc(/C=C2\Sc3ccccc3N2Cc2ccccc2)cc1C (configuration not stated),u,u,n,u,50µM,n
CCCCNC1=CC(=O)C(NCCCC)=CC1=O,x,n,31.6µM,n,n,n
O=C(Cc1n[nH]c(=O)[nH]c1=O)N/N=C/c1cccc(Cl)c1,n,n,89.1µM,n,n,u
Nc1cccn2c(-c3ccc(Cl)cc3)cnc12,n,n,n,n,n,n
Fc1ccc2[nH]c3c(N4CCc5ccccc5C4)ncnc3c2c1,14µM,n,n,n,n,n
O=Cc1ccc(/C=C2\C=Cc3ccccc32)cc1,x,x,n,x,n,n
CCC1=Nc2cc(C(=O)NC(C)c3ccccc3)ccc2Sc2ccc(Cl)cc21 (configuration not stated),n,n,n,x,n,n
O=C(Nc1ccc2c(c1)nc1n2CCSC1)c1ccco1,11µM,u,32µM,n,n,n
SMILES,Pol beta inh,POLH inh,POLI inh,WRN helicase inh,FEN1 inh,Pol kappa inh
c1ccc2c(N=NN3CCCCC3)ccnc2c1,x,x,n,x,n,n
COc1ccccc1C(=O)NCC(=O)N/N=C/c1cc(Br)ccc1OC(=O)/C=C\c1ccco1,n,n,u,n[11.6 µM],u,32µM
CCN(CC)c1cc(C)c2cc(NC(=O)c3ccc(OC)c(OC)c3)ccc2n1,12.6µM,n,u,x,n,u
CN(C)CCNc1ncnc2oc(-c3ccccc3)c(-c3ccccc3)c12,n,n,u,n,u,n
O=C(Nc1ccc(-c2nc3ncccc3o2)cc1)c1ccco1,35µM,u,u,n,n,u
COc1ccc(C=O)cc1COc1ccc(F)cc1F,18µM,u,u,n,n,n
O=C(OCc1cc(=O)n2nc(-c3cccs3)sc2n1)c1cccc(F)c1,18µM,u,u,x,n,n
CN(C)CCNc1cc(N2CCN(C)CC2)ncn1,x,x,n,x,n,n
O=Nc1[nH]c(=O)c(/C=C(\O)c2ccccc2)nc1NO,u,u,4µM,n,u,n
Cc1ccc(NC(=O)c2ccc(C)c(S(=O)(=O)N3CCCCCC3)c2)cc1,n,n,n,x,n,n
COc1ccc(N(Cc2cc(=O)[nH]c3ccccc23)C(=O)CCl)cc1,n,35µM,n,n,n,n
Cc1ccc(C)c(-c2nc3ccc(N)cc3[nH]2)c1,n,n,n,n,n,n
CN(CC(=O)Nc1cccc(F)c1)C(=O)CSc1ccccc1F,45µM,n,u,n,n,n
O=C1c2ccccc2C(=O)C1c1ccccn1,n,u,n,n,n,n
CCOc1ccc(S(=O)(=O)Nc2cc3c(C(=O)OC)c(COC)oc3c3ccccc23)cc1,u,n,n,x,n,n
O=C1NC(=O)/C(=C/c2ccc3c(c2)OC(F)(F)O3)S1,x,x,x,x,x,n
CC(C)[C@H]1COCCS(=O)(=O)N1Cc1cccc([N+](=O)[O-])c1,x,x,u,x,n,u
Cc1ccc(-c2nc(NC(=O)CSc3cc(C)c4ccccc4n3)ns2)cc1,8.9µM,u,n,n,u,n
COC(=O)c1ccc(OC(=O)c2ccccn2)cc1,u,n,18µM,n,n,n
CCOC(=O)c1cnc(SCC(=O)Nc2cc(OC)ccc2OC)nc1N,22.4µM,u,n,n,n,n
COc1ncc2nc(-c3ccccc3)c(=O)n(-c3ccccc3)c2n1,x,x,x,x,x,n
Cc1ccccc1NC(=O)COC(=O)c1ccc(S(C)(=O)=O)c([N+](=O)[O-])c1,u,89µM,u,n[11.6 µM],n,n
COc1ccc(-c2cc(C(=O)OCC(=O)c3c(N)n(C)c(=O)n(C)c3=O)c3ccccc3n2)cc1,n,n,n,n,n,n
Cc1ccc(NC(=O)CN(C)C(=O)CCC(=O)c2cccs2)cc1,17.8µM,u,u,n,n,n
